High-throughput results from PubChem.
VDR inh: Inhibitors of the vitamin D receptor (VDR): qHTS; VDR-SRC2-3 peptide fluorescence polarization, 2 h; AID 504847, 2011; 0.93% of 400,000 active; Vitamin D3 receptor (Homo sapiens), P11473; Potency, µM, for the others: max response, negative = inhibition, actives largely listed as inhibitors
Target sequence (P11473 whole entry, looked up): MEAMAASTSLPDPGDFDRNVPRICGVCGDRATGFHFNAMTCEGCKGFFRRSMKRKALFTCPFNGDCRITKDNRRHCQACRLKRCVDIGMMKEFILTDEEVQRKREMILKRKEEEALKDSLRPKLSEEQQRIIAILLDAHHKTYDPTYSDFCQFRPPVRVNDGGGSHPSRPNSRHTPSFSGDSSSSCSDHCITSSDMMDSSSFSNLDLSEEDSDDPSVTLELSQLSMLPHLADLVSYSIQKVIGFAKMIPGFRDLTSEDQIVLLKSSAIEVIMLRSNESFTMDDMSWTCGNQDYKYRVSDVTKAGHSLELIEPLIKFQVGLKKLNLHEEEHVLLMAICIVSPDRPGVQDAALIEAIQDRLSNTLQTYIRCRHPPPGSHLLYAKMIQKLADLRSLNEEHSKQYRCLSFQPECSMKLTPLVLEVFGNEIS
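Fluorescence polarization assay measuring small-molecule disruption of VDR binding to the coregulator peptide SRC2-3. Compounds were pin-transferred (23 nl) into the reagent mix and incubated 2 h at room temperature before reading.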
ALOX12 inh: Primary qHTS assay for inhibitors of human arachidonate 12S-lipoxygenase (ALOX12): Round 2. Polyunsaturated fatty acid lipoxygenase ALOX12 (Homo sapiens), P18054. purified 12hLO, xylenol orange hydroperoxide absorbance. Potency, µM (titrated, usually from 108 µM), inactives show at the top dose activity change, negative = inhibition, actives largely listed as inhibitors. 1.1% of 580,000 active
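Purified human 12hLO (150 nM final) in 25 mM Hepes, 0.01% Triton X-100, pH 7.0 was preincubated 15 min at room temperature with compound. Then 40 uM arachidonic acid was added, 30 min. Hydroperoxide was read by Fe-XO absorbance ratio 573/405 nm.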
KAT2A inh: qHTS Assay for Inhibitors of GCN5L2 | GCN5L2 HAT assay, ThioGlo1 CoA-SH fluorescence | Potency, µM (doses to about 58.9 µM), inactives show at the highest dose activity change, negative = inhibition, actives largely listed as inhibitors | 0.21% of 390,000 active
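Preincubate 20nM GCN5L2 with compound 15 min, RT → add 50uM ThioGlo1 + 75uM H3(1-25) + 70uM acetyl-CoA → read fluorescence 0 and 20 min. Primary qHTS; fluorescent artifacts likely.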
PLK1 PBD block: qHTS for Inhibitors of PLK1-PDB (polo-like kinase 1 - polo-box domain): Primary Screen; AID 720504, 2013; Potency, µM, for the others: max response, negative = inhibition, most hits filed as inhibitors; 2.8% of 360,000 active; Plk1 PBD binding of FITC phosphopeptide, fluorescence polarization; also: series mostly up to about 57 µM; nearly all actives have a fitted effect of over 65% in size
Numbers without * were called inactive; ? = inconclusive; / = not tested or not shown; ! = repeats disagree; [ ] = remark or other dose. An excerpt weighted towards active compounds, which were near 3% of everything screened. Calls follow the shape of the dose curve; as a rule, active = well fitted curve in the direction sought with a large enough effect; inconclusive = small, poorly fitted or top-dose-only effect, or another doubt; inactive = no such curve, though single readings can be large; an effect the other way counts as inactive or inconclusive. % is scaled to controls: 0 for no effect and ±100 for the full control effect; potency is read from the fitted curve at half-maximal effect.

SMILES	VDR inh	ALOX12 inh	KAT2A inh	PLK1 PBD block
Cc1nnc(NC(=O)c2nc(S(=O)(=O)Cc3ccccc3C)ncc2Cl)s1	35µM*	-14%	-2%	?
CCOC(=O)COc1c(Br)cc(/C=C2\SC(=O)N(CC(=O)N3CCCC3)C2=O)cc1OC	?	14%	-6%[0.501 µM]	17µM*
COc1ccc(C(=O)N2CCC3(CC2)N=C(c2ccc(C)cc2)NO3)cc1F	/	2%	/	/
Cc1c(N=Cc2cc(Br)cc(Br)c2O)cccc1C(=O)O	-23%	50µM*	-17%	?
N=c1nc(-c2ccccc2)n(-c2ccccc2)s1	13µM*	/	/	/
CCC(=O)NCC(c1cccs1)N(C)C (stereo not given)	/	42%	/	/
COc1cc(OC)cc(-c2cc3ncccc3cn2)c1	0%	32µM*	-5%	-1%
COc1ccccc1NC(=O)/C(C#N)=C/c1ccncc1	-29%	?	-1%	?
N#CC1=C(N)OC2=C(C(=O)CC(c3ccccc3)C2)C1c1cccc(F)c1 (stereo not given)	/	35µM*	/	/
COc1cccc(CCC2CCCNC2)c1 (stereo not given)	/	30%	/	/
COCCNC(=O)/C(C#N)=C/c1cccc(/C=C(\C#N)C(=O)NCCOC)c1	35µM*	-16%	-3%	?
O=C(CCC[C@@H]1[C@H]2CCCN3CCC[C@@H](CN1C(=O)c1ccccc1)[C@@H]23)Nc1ccccc1	/	-2%	/	/
Cc1cccc(NC(=O)CSc2nc3sc(C)cc3c(=O)n2C)c1	-29%	?	/	27µM*
Cc1cc(Cl)ccc1NS(=O)(=O)c1c(C)cc(N2C(=O)CCS2(=O)=O)cc1C	/	1%	/	/
COc1ccc(C(=O)CC#N)c(OC)c1	/	0%	/	/
COc1ccc(OCCOC(=O)c2ccc3nccnc3c2)cc1	/	51%	/	/
Cc1ccc(-c2cn3c(n2)CO[C@@H](CNCc2ccc(S(C)(=O)=O)cc2)C3)cc1	/	64%[176 µM]	/	/
Cc1ccccc1C(=O)Nc1nc(=S)ss1	?	?	?	11µM*
CCc1nnc(C(=O)Nc2ccc(C(=O)N3CCOCC3)cc2)s1	/	-1%	/	/
Cc1ccc(CNC(=O)c2cn(C)c(=O)c3c2c2ccccc2n3C)o1	-9%	-10%	-9%	-11%
CC(=O)Nc1ccc(Sc2ccc([N+](=O)[O-])o2)cc1	?	?	/	21µM*
O=C(Nc1ccc(Nc2ccccc2)cc1)c1ccc(Cl)cc1	2%	?	/	6%
COc1ccc(CNc2ccnc(-c3cccnc3)n2)c(OC)c1	?	45µM*	-11%	/
c1ccc(-c2ccc3c(c2)c2c4n3CCN=C4CCC2)cc1	14%	?	-17%	30µM*
CCCCCCCC1=CC2=C(Cl)C(=O)C(C)(OC(C)=O)C(=O)C2=CO1 (stereo not given)	50µM*	/	/	/
SMILES	VDR inh	ALOX12 inh	KAT2A inh	PLK1 PBD block
CCN(CC)Cc1c(C=O)sc2c1CCCC2	/	-36%	/	/
S=C(Nc1ccccc1)Nc1nc2ccccc2n1CCOc1ccccc1	-18%	?	?	-22%
C/C(=N\O)C(=O)NCc1ccccn1	-13%	13%	-6%	1%
CCOc1ccc(C(=O)N(c2ccc(C)cc2)C2C=CS(=O)(=O)C2)cc1 (stereo not given)	/	1%	/	/
O=C1CC(=Nc2ccc([N+](=O)[O-])cc2)NN1c1c(Cl)cc(Cl)cc1Cl	/	32µM*	/	-29%
CN(C)C(CNS(=O)(=O)c1cc([N+](=O)[O-])ccc1Cl)c1ccco1 (stereo not given)	-2%	?	-2%	27µM*
CCc1ccc(-c2csc(NC(=O)c3ccc4c(c3)NC(=O)C(C)S4)n2)cc1 (stereo not given)	/	-6%	/	/
Cn1c(CNC(=O)C(Cc2ccccc2)NS(=O)(=O)c2ccc(Cl)cc2)cc(=O)n(C)c1=O (stereo not given)	/	14%	/	/
Cc1nc(NCCc2ccccc2)sc1C(=O)N(C)C	-26%	?	-2%	19µM*
O=C(Nc1nc(=S)ss1)c1c(F)cccc1F	6%	?	-8%	-4%
CCc1cccc(NC(=O)C2CCCN(c3cnn(Cc4ccccc4)c(=O)c3)C2)c1 (stereo not given)	/	40µM*	/	/
O=C(CCc1c[nH]c2ccccc12)OCC(=O)N1CCCC1=O	/	-30%	/	/
O=C(c1ccc2c(c1)N(Cc1ccccc1Cl)C(=O)c1ccccc1S2)N1CCCC1	1%	-24%	-9%	/
COC(=O)c1ccc2c(c1)NC(=O)CS2	-29%	-11%	-18%	21µM*
O=C(Nc1ccccc1OC(F)F)c1cccc(S(=O)(=O)N2CCCC2)c1	?	7%	-6%	17µM*
CCN(CC)C(=O)CSc1nc(C)cc(C)c1C#N	-3%	2%	-10%	?
CC(C)[C@@H]1Cc2[nH]c(=S)[nH]c(=O)c2[C@H](CCc2ccccc2)O1	/	45µM*	/	-7%
CCOc1ccc2c(c1)C(NC(C)=O)C(=O)N2CCN1CCOCC1 (stereo not given)	79µM*	0%	10%	21µM*
CC1(C)CC(=O)C2=C(C1)OC(N)=C(C#N)C2c1ccc(C#N)cc1 (stereo not given)	/	-53%	/	/
COc1ccc(/C=C/C(=O)NCCN2CCOCC2)cc1OC	-26%	0%	-12%	17µM*
Cc1ccc(CNC(=O)c2cccc(-c3ccc(S(=O)(=O)N4CCCCC4)cc3)c2)cc1	/	-21%	/	/
CC(Sc1nnnn1C1CC1)C(=O)c1c[nH]c2ccccc12 (stereo not given)	/	25%	/	/
CC(C)(C)C(=O)NCCCC(=O)NC1CCCC1	/	-8%	/	/
COc1cc(/C=C2/C(=N)N3N=C(CC(=O)N4CCOCC4)SC3=NC2=O)ccc1OC(C)c1ccccc1 (stereo not given)	-6%	-8%	-4%	?
COCCNC(=S)N/N=C(\C)c1ccc2cc(OC)ccc2c1	6%	35µM*	-8%	-3%
SMILES	VDR inh	ALOX12 inh	KAT2A inh	PLK1 PBD block
Cc1ccc(NC(=O)CN2C(=O)N/C(=C/c3cc(C)n(-c4cccc(C(=O)O)c4)c3C)C2=O)cc1	-15%	18µM*	?	?
COc1cccc(CCC(=O)N2CCC(c3n[nH]c(=O)n3-c3ccccc3)CC2)c1	/	-16%	/	/
Cc1ccc(COc2ccsc2-c2n[nH]c(=S)n2C)cc1	-13%	14µM*	24%	2%
CCOC(=O)c1c(C)n(C)c2ccc(OC)c(NC(=O)c3cccs3)c12	-9%	-7%	-3%	30µM*
COc1ccc([C@H]2CC(=O)C=C(c3ccc(F)nc3)C2)cc1OC	-6%	?	-3%	2%
FC(F)Oc1ccc(/C=N/n2c(Cc3ccc(Br)cc3)n[nH]c2=S)cc1	79µM*	?	?	9.5µM*
COc1ccccc1NC(=O)Nc1ccccc1Br	?	-22%	-3%	12µM*
COc1cc(C(=O)Nc2nc(C)c(Cc3ccc4c(c3)OCO4)s2)cc(OC)c1OC	?	?	-21%	9.5µM*
Cc1cc(C)c(C(=O)COC(=O)c2cccc(C)c2C)cc1C	/	-10%	/	/
